Data on five molecules can be found in PubChem BioAssay.

A short description of test [1]: rapamycin-like changes in RPL19A-GFP expression – cell-based, S. cerevisiae, multiplex flow cytometry, primary screen (AID 1862; in the data active = percent of DMSO control GFP below about 86%;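 note: lower values mimic rapamycin by blocking the RPL19A rise seen in DMSO cells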). The conditions noted are these: S. cerevisiae RPL19A-GFP strain, flow cytometry fluorescence, 3 h; at 10 µM; stronger effect = lower value.
Test [2] in a line: TOR pathway GLN3 branch reporter MEP2-GFP changes – S. cerevisiae, multiplex flow cytometry, primary screen (AID 1867;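 active = GFP response, as percent of the DMSO control, above the screen-wide mean plus 3 SD, about 139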;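 note: median GFP channel fluorescence of barcode-gated MEP2-GFP cells measured by flow cytometry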). The note with it: S. cerevisiae MEP2-GFP strain, 3 h, at 10 µM, stronger effect = higher value, 100% means same as DMSO wells.
Test [3] can be described thus: TOR pathway RTG branch CIT2 reporter changes – S. cerevisiae, GFP fusion, multiplex flow cytometry, primary screen (AID 1870;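 active = percent response above a set limit, the screen-wide mean plus 3 SD, cut at about 130% in these data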;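 note: barcoded CIT2-GFP strain pooled with four other GFP strains with rapamycin as positive control; median GFP fluorescence per well over plate mean of DMSO wells so 100% = DMSO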). The conditions noted are these: S. cerevisiae CIT2-GFP expression, 3 h, at 10 µM, stronger effect = higher value.
The nature of test [4]: TOR pathway LAP4-GFP level changes – S. cerevisiae, multiplex flow cytometry, primary screen (AID 1873). The note with it: S. cerevisiae LAP4-GFP expression, 3 h, at 10 µM, stronger effect = higher value.
The nature of test [5]: yeast AGP1-GFP level changes, GLN3 branch – cell-based, multiplex flow cytometry, S. cerevisiae, primary screen (AID 1887;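 active = GFP signal above the screen-wide mean plus 3 SD, that is over about 124.5% of the solvent control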;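 note: AGP1-GFP fusion strain of S. cerevisiae within a five-strain barcoded multiplex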). The note with it: 3 h, at 10 µM, stronger effect = higher value.
Test [6] in a line: reduced mouse 2C T cell binding to pMHC/ICAM-1 vesicles – MLPCN validation set, flow cytometry, LFA-1/ICAM-1 modulator project, pilot screen (AID 2523;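 active = response below a set limit, under 55% cells CD8-positive and vesicle-bound, and CD8 cells' 90th-percentile brightness under 279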;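 for vesicle binding response: mean PE anti-B7-1 fluorescence of CD8+ cells relative to row control; 100% = QL9-loaded vesicles with DMSO vehicle in the same plate row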). The note with it: 2C mouse CD8+ T cells, at 7 µM, stronger effect = lower value; double positive events: measured here: CD8+/vesicle+ event percentage.
Test [7] addresses Integrin beta-1 (Homo sapiens) + Integrin alpha-4 (Homo sapiens) (UniProt P13612+P05556). As to the kind of experiment: alpha4beta1 integrin LIBS antibody binding reduction – U937 cells, HUTS-21 mAb, flow cytometry, validation set, VLA-4 allosteric modulator project, pilot screen (AID 2674;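 active = inhibition above 50%, about 3 SD of the validation set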;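 note: antibody binding induced by the VLA-4 ligand LDV present at three times its Kd; 0% = LDV ligand with antibody and no compound and 100% = antibody without LDV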). The conditions noted are these: HUTS-21 LIBS mAb binding, at 6.7 µM, stronger effect = higher value, binding induced by LDV ligand.

Test [8] in a line: calorie-restriction mimetic ROS inhibitors, yeast – validation compound set, pilot screen (AID 2706;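 active = superoxide response below 65% of plate, a cut near 3 SD across the whole screen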;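 note: yeast exposed to compound for one week at 30 degrees C before staining; 100% = mean of all compound wells on the same plate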). The conditions noted are these: S. cerevisiae aging, superoxide DHE fluorescence; at 10 µM, stronger effect = lower value.
The target in test [9] is Beta-adrenergic receptor kinase 1 (Homo sapiens) (UniProt P25098). As to the kind of experiment: GRK2 binders displacing RNA aptamer, biochemical, validation, human GRK2, bead flow cytometry (AID 488806;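 active = aptamer binding inhibition above 30%, about 3 SD of noise from non-fluorescent compounds; inactive = inhibition at or below 30%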). The note with it: bead-bound GRK2, FAM-aptamer displacement, at 10 µM, stronger effect = higher value.
Beta-adrenergic receptor kinase 1 (Homo sapiens), sequence (P25098 whole entry, looked up): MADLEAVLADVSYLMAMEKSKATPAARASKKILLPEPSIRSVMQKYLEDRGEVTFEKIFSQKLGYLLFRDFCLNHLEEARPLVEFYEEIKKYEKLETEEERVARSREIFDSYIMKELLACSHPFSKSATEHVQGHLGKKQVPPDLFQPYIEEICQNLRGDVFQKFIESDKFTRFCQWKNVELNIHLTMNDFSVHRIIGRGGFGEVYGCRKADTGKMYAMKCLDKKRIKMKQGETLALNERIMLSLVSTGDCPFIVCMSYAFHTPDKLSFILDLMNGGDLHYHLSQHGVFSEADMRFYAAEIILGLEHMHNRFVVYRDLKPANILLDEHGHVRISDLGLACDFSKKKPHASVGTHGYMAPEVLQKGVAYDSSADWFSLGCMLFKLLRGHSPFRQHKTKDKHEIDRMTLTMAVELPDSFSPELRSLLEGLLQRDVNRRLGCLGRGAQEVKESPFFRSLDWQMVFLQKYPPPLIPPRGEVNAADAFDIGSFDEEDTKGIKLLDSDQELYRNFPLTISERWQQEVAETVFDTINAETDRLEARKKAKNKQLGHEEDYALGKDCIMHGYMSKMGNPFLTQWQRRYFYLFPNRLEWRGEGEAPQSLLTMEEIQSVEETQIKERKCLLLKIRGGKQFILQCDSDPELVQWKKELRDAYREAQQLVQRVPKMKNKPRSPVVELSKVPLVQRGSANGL
Test [10] has as its target AP-2 complex subunit beta (Homo sapiens) (UniProt P63010). As to the kind of experiment: beta-arrestin/AP2 interaction blockers – biochemical, validation set, GST-AP2 beads, flow cytometry, pilot screen (AID 504541;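 active = inhibition above 54%, about 3 SD of non-fluorescent compounds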;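 note: AP2 carries R879A mutation and is captured from E. coli lysate; bead-bound FITC arrestin peptide fluorescence measuring arrestin peptide binding to AP2; 0% = DMSO wells and 100% = excess unlabeled arrestin peptide control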). The conditions noted are these: FITC arrestin peptide, at 10 µM, stronger effect = higher value, AP2 beta2 appendage fragment, R879A mutant.
Test [11] is described as follows: cytosolic pH regulators acting via V-ATPase – S. cerevisiae, pHLuorin, HTS validation (AID 504600; in the data active = response above about 15%;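 note: plate controls were DMSO for no effect and reference compound for full effect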). The note with it: V-ATPase proton transport, at 10 µM, stronger effect = higher value.
Test [12] relates to anti-desmoglein-3 scFv antibody binding to human DSG3. As to the kind of experiment: blockers of pathogenic pemphigus antibody–desmoglein-3 binding – biochemical, validation compound set, bead-based, flow cytometry, pilot screen (AID 588368;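 active = binding below the plate cutoff, the plate median minus 3 SD, with a reading above zero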;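 note: signal is the median channel fluorescence of bead-bound GFP antibody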). The note with it: Protein G beads, DSG3-Fc, scFv-GFP binding, at 10 µM, stronger effect = lower value.
The nature of test [13]: Nile Red efflux blockade in pump-expressing yeast – validation compound set, multiplex, phenotypic, pilot screen (AID 588506;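 active = efflux inhibition above 0.42, the validation set average plus 4 SD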;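 note: Nile Red retained in cells so higher fluorescence means more efflux inhibition; 0 = negative control wells and 1 = enniatin B 25 µM full block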). The conditions noted are these: S. cerevisiae pump-expressing triplex, Nile Red efflux flow cytometry; at 10 µM; stronger effect = higher value; the pumps come from Candida albicans.
Test [14] deals with ATP-binding cassette sub-family B member 6 (Homo sapiens) (UniProt Q9NP58). As to the kind of experiment: blockers of ABCB6-driven porphyrin uptake – K562-ABCB6 cells, flow cytometry, validation set, pilot screen (AID 588550;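 active = inhibition above the screen-wide mean plus 3 SD, about 51%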;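 note: 0% = DMSO wells and 100% = benzethonium chloride 70 µM positive control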). The conditions noted are these: K562-ABCB6 porphyrin accumulation, 1 h, at 10 µM, stronger effect = higher value.
ATP-binding cassette sub-family B member 6 (Homo sapiens), sequence (Q9NP58 whole entry, looked up): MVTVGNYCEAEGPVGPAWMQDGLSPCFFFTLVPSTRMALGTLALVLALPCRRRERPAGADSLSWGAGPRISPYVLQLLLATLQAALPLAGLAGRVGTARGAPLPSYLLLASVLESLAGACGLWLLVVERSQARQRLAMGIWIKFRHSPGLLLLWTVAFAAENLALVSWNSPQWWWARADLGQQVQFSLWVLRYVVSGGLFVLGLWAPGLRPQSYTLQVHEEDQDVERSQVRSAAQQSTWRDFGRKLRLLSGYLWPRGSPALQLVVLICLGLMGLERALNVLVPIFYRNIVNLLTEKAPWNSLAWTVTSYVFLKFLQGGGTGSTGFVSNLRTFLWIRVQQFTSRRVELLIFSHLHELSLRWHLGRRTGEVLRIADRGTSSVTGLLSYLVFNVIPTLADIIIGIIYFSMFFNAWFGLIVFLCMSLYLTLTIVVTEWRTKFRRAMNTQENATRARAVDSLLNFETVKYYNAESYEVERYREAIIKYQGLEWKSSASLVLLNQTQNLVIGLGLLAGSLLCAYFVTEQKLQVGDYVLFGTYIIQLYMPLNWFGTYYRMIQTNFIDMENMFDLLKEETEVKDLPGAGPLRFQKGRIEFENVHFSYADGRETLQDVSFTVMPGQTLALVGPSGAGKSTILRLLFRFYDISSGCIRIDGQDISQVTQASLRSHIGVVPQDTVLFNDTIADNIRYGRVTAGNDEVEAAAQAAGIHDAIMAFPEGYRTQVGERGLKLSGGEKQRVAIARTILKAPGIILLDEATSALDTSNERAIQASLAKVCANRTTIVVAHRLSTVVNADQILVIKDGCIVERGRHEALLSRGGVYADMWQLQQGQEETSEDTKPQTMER
A short description of test [15]: AML differentiation inducers, ER-HoxA9 marrow cells – cell-based, GFP/MAC1 double positive, flow cytometry, validation set, primary screen (AID 588685;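 active = differentiation response of at least 50%, scaled between solvent and reference control, from cells with both markers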;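 note: compound exposure lasts four days before antibody staining and flow analysis; 0% = DMSO wells and 100% = 5 µM fulvestrant positive control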). The note with it: stronger effect = higher value, normalized: vehicle 0, fulvestrant 100.

The structures appear in SMILES notation. Inconclusive results are not listed. Calls of active or inactive are those of the source.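 Rule for the calls, unless noted: active = GFP signal, as percent of the solvent control, above the screen mean plus 3 SD, about 149; inconclusive = no reading because the compound's own fluorescence upset strain identification; inactive = the rest.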

Integrin beta-1 (Homo sapiens) + Integrin alpha-4 (Homo sapiens), sequence (P05556 whole entry, looked up): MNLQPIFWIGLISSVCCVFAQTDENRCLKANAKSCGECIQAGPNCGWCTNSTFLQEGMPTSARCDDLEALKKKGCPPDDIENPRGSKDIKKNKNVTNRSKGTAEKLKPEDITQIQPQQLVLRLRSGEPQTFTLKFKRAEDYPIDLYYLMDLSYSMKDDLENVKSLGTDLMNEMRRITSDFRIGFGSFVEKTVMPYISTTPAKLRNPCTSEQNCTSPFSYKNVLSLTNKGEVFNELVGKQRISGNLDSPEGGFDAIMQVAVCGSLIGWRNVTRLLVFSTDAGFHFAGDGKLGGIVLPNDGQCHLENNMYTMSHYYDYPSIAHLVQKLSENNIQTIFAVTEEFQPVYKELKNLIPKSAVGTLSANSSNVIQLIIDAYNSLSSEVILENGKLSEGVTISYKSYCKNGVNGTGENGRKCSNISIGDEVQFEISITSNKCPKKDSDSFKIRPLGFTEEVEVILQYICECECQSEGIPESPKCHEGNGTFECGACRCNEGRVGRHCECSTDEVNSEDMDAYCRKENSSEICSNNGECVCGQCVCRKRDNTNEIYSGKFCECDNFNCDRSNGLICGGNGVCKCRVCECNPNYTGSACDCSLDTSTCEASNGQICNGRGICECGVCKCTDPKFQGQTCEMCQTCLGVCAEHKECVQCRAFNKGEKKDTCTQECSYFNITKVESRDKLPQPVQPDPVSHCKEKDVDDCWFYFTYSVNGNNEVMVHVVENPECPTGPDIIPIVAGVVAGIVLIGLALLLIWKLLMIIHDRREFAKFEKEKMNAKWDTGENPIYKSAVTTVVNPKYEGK
Integrin beta-1 (Homo sapiens) + Integrin alpha-4 (Homo sapiens), sequence (P13612 whole entry, looked up): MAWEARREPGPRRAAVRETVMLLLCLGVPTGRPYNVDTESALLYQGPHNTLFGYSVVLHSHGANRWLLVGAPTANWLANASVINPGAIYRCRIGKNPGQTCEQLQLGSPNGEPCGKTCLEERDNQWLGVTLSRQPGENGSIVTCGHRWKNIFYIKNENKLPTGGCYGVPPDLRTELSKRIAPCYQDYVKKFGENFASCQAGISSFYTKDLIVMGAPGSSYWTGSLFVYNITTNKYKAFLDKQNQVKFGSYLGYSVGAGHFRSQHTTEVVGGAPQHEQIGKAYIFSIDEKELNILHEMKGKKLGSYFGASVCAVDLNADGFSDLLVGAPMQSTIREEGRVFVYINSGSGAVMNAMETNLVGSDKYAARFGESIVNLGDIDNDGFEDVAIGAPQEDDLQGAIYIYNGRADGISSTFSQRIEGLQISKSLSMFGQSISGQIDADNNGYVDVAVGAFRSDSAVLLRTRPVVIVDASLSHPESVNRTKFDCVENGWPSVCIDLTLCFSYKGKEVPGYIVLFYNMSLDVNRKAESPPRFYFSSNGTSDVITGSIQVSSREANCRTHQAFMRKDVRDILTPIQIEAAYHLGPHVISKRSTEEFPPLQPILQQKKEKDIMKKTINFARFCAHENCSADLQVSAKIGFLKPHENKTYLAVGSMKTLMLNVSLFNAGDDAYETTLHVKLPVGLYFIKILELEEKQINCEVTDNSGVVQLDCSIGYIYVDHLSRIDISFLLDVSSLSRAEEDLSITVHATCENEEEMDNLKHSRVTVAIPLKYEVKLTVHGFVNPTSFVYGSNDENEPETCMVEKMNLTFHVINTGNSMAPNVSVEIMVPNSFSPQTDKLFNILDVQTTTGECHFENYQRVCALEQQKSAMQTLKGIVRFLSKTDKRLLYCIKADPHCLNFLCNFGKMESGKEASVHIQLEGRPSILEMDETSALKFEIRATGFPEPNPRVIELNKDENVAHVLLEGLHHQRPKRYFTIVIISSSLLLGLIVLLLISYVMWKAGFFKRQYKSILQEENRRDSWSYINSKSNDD
AP-2 complex subunit beta (Homo sapiens), sequence (P63010 whole entry, looked up, the tested form may be a part, one chain of several): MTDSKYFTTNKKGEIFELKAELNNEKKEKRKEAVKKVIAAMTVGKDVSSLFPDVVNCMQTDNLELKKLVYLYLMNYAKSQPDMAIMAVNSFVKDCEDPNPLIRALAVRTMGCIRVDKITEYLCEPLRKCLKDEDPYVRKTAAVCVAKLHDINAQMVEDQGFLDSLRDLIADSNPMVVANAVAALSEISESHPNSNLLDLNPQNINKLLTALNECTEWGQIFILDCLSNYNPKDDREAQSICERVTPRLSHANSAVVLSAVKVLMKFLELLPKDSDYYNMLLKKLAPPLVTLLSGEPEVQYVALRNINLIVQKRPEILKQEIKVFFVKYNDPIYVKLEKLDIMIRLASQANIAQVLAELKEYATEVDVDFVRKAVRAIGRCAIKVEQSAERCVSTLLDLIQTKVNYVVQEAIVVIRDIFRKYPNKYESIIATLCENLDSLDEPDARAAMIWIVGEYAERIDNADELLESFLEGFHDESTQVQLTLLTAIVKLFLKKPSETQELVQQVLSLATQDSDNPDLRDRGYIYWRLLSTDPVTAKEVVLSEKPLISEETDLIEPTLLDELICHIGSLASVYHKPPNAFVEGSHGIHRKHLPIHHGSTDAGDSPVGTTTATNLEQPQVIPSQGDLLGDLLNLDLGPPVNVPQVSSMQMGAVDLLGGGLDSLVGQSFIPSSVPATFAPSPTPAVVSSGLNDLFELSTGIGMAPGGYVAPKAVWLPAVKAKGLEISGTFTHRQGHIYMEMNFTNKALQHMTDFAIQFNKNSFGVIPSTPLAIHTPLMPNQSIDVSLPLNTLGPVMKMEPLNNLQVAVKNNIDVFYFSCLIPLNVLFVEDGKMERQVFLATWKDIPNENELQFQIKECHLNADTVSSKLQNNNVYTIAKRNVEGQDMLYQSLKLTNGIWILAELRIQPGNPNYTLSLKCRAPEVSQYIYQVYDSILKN

For `COc1ccc(-c2cc3cc(OC)c(OC)cc3c(C)n2)cc1`, in test [1], the percent of DMSO control GFP was 103% (inactive). The values for the GFP response vs DMSO in test [2] and in [4] were 105% (inactive) and 90.3% (inactive), respectively. For the same molecule, in test [3], the percent response of DMSO control is 102% (inactive). Besides, in test [5], the GFP response, % of DMSO was 90.7% (inactive). The double positive events in [6] is 53.2%. In addition, the vesicle binding response in test [6] was 149% (inactive). The inhibition in [7] is 5.36% (inactive); in test [10], 1.41% (inactive); in test [14] it was -2% (inactive). Further, the superoxide response (% of plate) in test [8] was 96% (inactive). The aptamer binding inhibition in test [9] was 6% (inactive). In [11], the response was 1.33% (inactive). The binding (% of control) in [12] is 106% (inactive). For the same molecule, the efflux inhibition (fraction of control) in test [13] is -0.09 (inactive). Moreover, the differentiation response in test [15] was -8.27% (inactive).
As to `CCOc1cc2oc(=O)c3c(c2cc1Cl)CCC3`, the percent of DMSO control GFP in test [1] was 104% (inactive). The GFP response vs DMSO was 99.9% (inactive) in test [2] and 111% (inactive) in [4]. In test [3], the percent response of DMSO control was 102% (inactive). In addition, the GFP response, % of DMSO in test [5] is 107% (inactive). The double positive events in test [6] turned out to be 51.1%. Further, the vesicle binding response in [6] was 165% (inactive). Further, the inhibition is -6.77% (inactive) in [7], -15.2% (inactive) in [10] and 6% (inactive) in test [14]. In test [8], the superoxide response (% of plate) is 109% (inactive). Besides, the aptamer binding inhibition in test [9] is 1% (inactive). The response in [11] is -4.08% (inactive). Moreover, in test [12], the binding (% of control) was 103% (inactive). Further, in [13], the efflux inhibition (fraction of control) is -0.05 (inactive). In addition, the differentiation response in test [15] is -11.5% (inactive).
For the molecule `CCOC(=O)c1ccccc1NC(=O)c1ccc(F)cc1`, in [1], the percent of DMSO control GFP is 101% (inactive). Besides, the GFP response vs DMSO is 108% (inactive) in test [2] and 92.3% (inactive) in [4]. Also, the percent response of DMSO control in test [3] is 103% (inactive). Also, the GFP response, % of DMSO in test [5] is 91.8% (inactive). Moreover, in test [6], the double positive events was found to be 60.4%. In addition, in test [6], the vesicle binding response was 102% (inactive). Besides, the inhibition in test [7] was 10.9% (inactive); in test [10] it was 6.01% (inactive); in [14] it was 13% (inactive). Moreover, in [8], the superoxide response (% of plate) was 100% (inactive). In [9], the aptamer binding inhibition is 3% (inactive). Besides, the response in [11] was -5.23% (inactive). The binding (% of control) in test [12] was 98.8% (inactive). In addition, the efflux inhibition (fraction of control) in test [13] was 0.37 (inactive). Also, the differentiation response in [15] is -13.1% (inactive).
Take `Cn1c2ccccc2c2cc(/C=C(\NC(=O)c3ccccc3)C(=O)O)ccc21`: the percent of DMSO control GFP in [1] was 95.6% (inactive). Further, the GFP response vs DMSO in test [2] was 90.8% (inactive); in [4], 92.3% (inactive). The percent response of DMSO control in [3] was 106% (inactive). Also, in [5], the GFP response, % of DMSO is 95.7% (inactive). Moreover, the double positive events in test [6] came out at 58%. Further, in test [6], the vesicle binding response is 107% (inactive). The inhibition in [7] was -9.57% (inactive); in test [10], -8.15% (inactive); in test [14], 10% (inactive). Moreover, the superoxide response (% of plate) in [8] was 111% (inactive). Besides, the aptamer binding inhibition in test [9] was 3% (inactive). Also, the response in test [11] was 1.01% (inactive). Besides, the binding (% of control) in [12] is 96.5% (inactive). For the same molecule, in [13], the efflux inhibition (fraction of control) was -0.43 (inactive). Besides, the differentiation response in [15] was -14.7% (inactive).
As for `COc1cc2nc(N3CCN(C(=O)C4COc5ccccc5O4)CC3)nc(N)c2cc1OC` (stereo not given), the percent of DMSO control GFP in test [1] was 101% (inactive). Moreover, the GFP response vs DMSO in test [2] is 108% (inactive); in test [4], 110% (inactive). Also, the percent response of DMSO control in test [3] is 104% (inactive). Further, the GFP response, % of DMSO in test [5] was 116% (inactive). Besides, the double positive events in test [6] stood at 61.4%. Further, the vesicle binding response in [6] was 203% (inactive). For the same molecule, the figures for the inhibition in test [7], in [10] and in test [14] were -8.78% (inactive), 26.5% (inactive) and -6% (inactive), respectively. Further, in [8], the superoxide response (% of plate) was 57.2% (active). The aptamer binding inhibition in test [9] is 1% (inactive). Also, the response in test [11] is -4.66% (inactive). The binding (% of control) in test [12] was 108% (inactive). In addition, the efflux inhibition (fraction of control) in [13] is 0 (inactive). The differentiation response in test [15] is 3.88% (inactive).
